Data on three compounds can be found in PubChem BioAssay (NCATS).

Holding throughout (assay): Cytotoxic Profiling of Annotated Libraries Using Quantitative High-Throughput Screening (AID 1296008); also: nearly all actives have a fitted effect of over 60% in size
What all share (details): Five cell lines viability, CellTiter-Glo ATP luminescence, 48-72 h; max response: active compounds read low
A general note: ATP-based viability assays read luminescence as a measure of living cells.

One experiment concerns HaCat. In short, it runs like this: (§1)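 Cells exposed to compounds for 48 or 72 hr at 37 degrees Celsius. Viability read as ATP-coupled luminescence with CellTiter-Glo after 10 min at room temperature.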
In the next experiment the test system is KB-3-1. In short, it runs like this: as §1
Another experiment deals with NIH3T3. In short, it runs like this: as §1

Each structure is given as a SMILES string. Inconclusive results are not listed. Active and inactive are the calls of the source. Calls follow the shape of the dose curve; as a rule, active = well fitted inhibition curve with a large enough effect; inconclusive = small, poorly fitted or top-dose-only effect; inactive = flat fitted curve, though single readings scatter.
Potency is read from the fitted curve at half-maximal effect.

Regarding `Nc1nc(N)c2nc(-c3cccc(O)c3)c(-c3cccc(O)c3)nc2n1`, the Potency with HaCat is 14.8 µM (active); in the experiment with KB-3-1, 10.5 µM (active).

In the case of `C[C@H](NCc1ccc(OCc2cccc(F)c2)cc1)C(N)=O`, the figures for the Potency in the experiment on KB-3-1 and with NIH3T3 were 9.35 µM (active) and 4.18 µM (active), respectively.

Regarding `C[C@H]1[C@@H](OC(=O)CCC(=O)O)O[C@@H]2O[C@@]3(C)CC[C@@H]4[C@H](C)CC[C@@H]1[C@@]24OO3`, the Potency was 18.7 µM (active) in the experiment with KB-3-1 and 20.9 µM (active) with NIH3T3.
